Bioassay records: PubChem BioAssay, National Center for Advancing Translational Sciences (NCATS)
The list is not random: actives were taken first. Their share in the collection is about 21%.
Pf growth 48h = inhibits P. falciparum growth in the first generation, 48 h; P. falciparum luciferase growth in erythrocytes, 48 h; Potency, µM (top dose mostly 28.7 µM), usual class: inhibitors; actives 5.9% (n = 310,000); active = well fitted inhibition curve with a large enough effect; inconclusive = small, poorly fitted or top-dose-only effect, or another doubt; inactive = no such curve, though single readings can be large or run the other way
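Parasite viability was followed by luminescence of a genomically integrated firefly luciferase. Cultures held 0.1% parasitemia at 2% hematocrit (final), incubated under 5% CO2 at 37 C.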
Shiga toxin inh = Shiga toxin inhibition | inhibition, % at 38.7 µM | Vero cells, Shiga toxin protein synthesis inhibition reporter | AID 2315 | actives 9.2% (n = 290,000); in the data active = inhibition mostly above about 28%, no sharp cut-off; inactive = mostly below about 43%
Pf growth 96h = P. falciparum growth inhibition at 96 hours; P. falciparum luciferase reporter growth, 96 h; Potency, µM (highest dose often 28.7 µM), actives largely listed as inhibitors; actives 6.9% (n = 320,000); active = well fitted inhibition curve with a large enough effect; inconclusive = small, poorly fitted or top-dose-only effect, or another doubt; inactive = no such curve, though single readings can be large or run the other way
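Delayed-death screen, second-generation endpoint: infected erythrocytes, 2% hematocrit, 0.05% parasitemia final; 96 hours at 37 C, 5% CO2; luciferase detection reagent; luminescence decrease equals reduced growth.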
Cycloheximide cs = counter-screen for Shiga toxin inhibitors: cycloheximide protein synthesis inhibition; cell reporter, cycloheximide protein synthesis inhibition counterscreen; actives 12% (n = 300,000); AID 2314; max response, %; in the data active = max response mostly above about 13%, no sharp cut-off; inactive = mostly below about 14%; also: read at 38.3 µM for the half of the compounds with a filed dose
NS1 inh = inhibitors of influenza NS1 protein function. Potency, µM (doses to about 46.1 µM). actives 0.4% (n = 270,000); also: actives are rising curves; nearly all actives have a fitted effect of over 50% in size
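S. cerevisiae expressing influenza A NS1, grown in glucose, washed, then diluted 1:100 into pH 6.0 -URA galactose medium with 23 nl compound. Growth recovery read as OD600; NS1-free strain serves as control.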
SARS PLP yeast = inhibitors of SARS-CoV papain-like protease in yeast | S. cerevisiae expressing SARS-CoV PLpro, growth rescue | Potency, µM (doses to about 32.9 µM), usual class: activators | actives 0.19% (n = 330,000); also: nearly all actives have a fitted effect of over 55% in size
Numbers stand for hits; – = inactive; ? = inconclusive; · = no result shown; + = active, no number. Unless noted, calls follow the shape of the full dose curve.

SMILES | Pf growth 48h | Shiga toxin inh | Pf growth 96h | Cycloheximide cs | NS1 inh | SARS PLP yeast
COC(=O)c1[nH]c2cccc(OC)c2c1NC(=O)C(C)N1CCC(C)CC1 (stereo not drawn) | · | – | ? | – | – | –
COc1ccc(C(CC(=O)c2ccccc2)S(=O)(=O)c2ccc(C)cc2)cc1 (stereo not drawn) | – | 33 | – | 34 | – | –
CCc1ccc(NC(=O)c2ccc(NC(=O)C3CCCO3)cc2)cc1 (stereo not drawn) | – | 56 | ? | 14 | – | –
O=C(COC(=O)c1cc(Cl)ccc1O)NCC1CCCO1 (stereo not drawn) | – | · | – | · | · | –
COc1ccc(S(=O)(=O)N2CCN(C(=O)c3cc(-c4ccc(Br)cc4)n[nH]3)CC2)cc1OC | 9.3µM | – | ? | – | – | –
O=C(COC(=O)c1cccs1)NCc1ccccc1 | · | – | ? | 25 | – | –
CC(=O)Nc1ccc(S(=O)(=O)NCCC(=O)Nc2ccc(C)c(F)c2)cc1 | – | – | ? | – | – | –
Cc1c(CNCCc2ccccc2Cl)c(C(=O)O)c(C)n1-c1ccccc1 | ? | – | – | 17 | – | –
COc1ccc(NC(=O)Nc2ccc(C(=O)N3CCOCC3)cc2)c(OC)c1 | – | – | – | – | – | –
Cc1cccnc1NC(=O)CNC(=O)C12CC3CC(CC(C3)C1)C2 | – | · | – | · | · | –
CN1c2ccc([N+](=O)[O-])cc2CC2(C(=O)NC(=O)NC2=O)C1c1ccccc1 (stereo not drawn) | ? | – | ? | – | – | –
CSc1ccc(CCNC(=O)c2cccc3c2C(=O)N(C2CCCCC2)C3)cc1 | ? | – | 10µM | – | – | –
CC(C)(C)c1ccc(/C=N/N2CCN(c3ccccn3)CC2)cc1 | ? | – | – | – | – | –
COc1ccc(Cl)cc1-c1nc(SCC(=O)NC2CC2)n[nH]1 | – | – | – | – | ? | –
Cc1ccc(-n2c(C)nc3c(cnn3-c3ccccc3Cl)c2=O)cc1C | · | – | 3.7µM | – | – | –
Brc1ccc(/C=N/Nc2nncc(-c3ccccc3)n2)o1 | – | – | ? | – | · | –
c1ccc2c(c1)CCN2CCN1CCc2ccccc21 | ? | – | – | – | – | –
CCn1cc(Br)c(C(=O)Nc2cccc(SC)c2)n1 | – | + | – | 32 | – | –
Cc1ccc(NS(=O)(=O)c2cccc(C(=O)NCCCn3ccnc3)c2)cc1 | ? | · | – | · | · | –
CCSc1nnc(N2C(=O)C(O)=C(C(=O)c3ccco3)C2c2cccc(OC)c2)s1 (stereo not drawn) | – | 90 | ? | 39 | – | –
Cc1ccc(C(=O)O[C@H](C(=O)O)[C@@H](OC(=O)c2ccc(C)cc2)C(=O)O)cc1 (tested in a mixture with another compound) | · | · | · | · | – | ·
O=C(c1ccco1)N1CCN(Cc2nc(-c3cccs3)no2)CC1 | – | 35 | – | 11 | – | –
CCCCCc1ccc(C)cc1O | – | · | – | · | · | ·
Nc1nc(CSC(=S)N2CCCCC2)nc(Nc2ccccc2)n1 | – | 87.1 | – | 39.7 | · | –
O=C(O)c1ccccc1Nc1ccccc1C(=O)O | – | – | – | – | ? | –
SMILES | Pf growth 48h | Shiga toxin inh | Pf growth 96h | Cycloheximide cs | NS1 inh | SARS PLP yeast
CCN(c1ccccc1)S(=O)(=O)c1ccc(OC)c(NC(=O)C2CCC2)c1 | · | · | · | · | · | –
COc1ccc(-c2[nH]ncc2/C=N\NC(=O)c2ccc(Br)o2)cc1OC | – | 34 | – | 19 | – | –
COc1ccc(-c2csc3ncnc(N4CCN(c5ccccc5)CC4)c23)cc1 | ? | – | ? | – | – | –
Cc1cc(NS(=O)(=O)c2cc(Cl)sc2Cl)no1 | · | – | – | – | – | –
CN1CCCC1CCNc1ccc2c(=O)c3ccccc3oc2c1 (stereo not drawn) | – | – | – | 41 | – | –
CC(NCc1ccccc1)c1ccccc1O (stereo not drawn) | 1.7µM | – | 10µM | – | – | –
COc1ccccc1-n1cc(C(=O)NCC(=O)N2CCN(c3ccccn3)CC2)c2ccccc2c1=O | – | – | – | 16 | – | –
CC(C)c1cc(C(=O)NNC(=S)NCc2ccco2)c(O)c(C(C)C)c1 | – | – | ? | – | – | –
CCOC(=O)N1CCC(n2c(SCC(=O)NCc3ccccc3)nc3ccccc3c2=O)CC1 | ? | – | ? | – | – | –
O=C(NCC(=O)N1CCCC(C(F)(F)F)C1)c1ccco1 (stereo not drawn) | – | · | – | · | · | –
CC1(C)C2CCC1(CS(=O)(=O)NCc1ccc(S(N)(=O)=O)cc1)C(=O)C2 (stereo not drawn) | – | – | – | – | – | –
O=c1cc(C(F)(F)F)c2cc3c4c(c2o1)CCCN4CCC3 | · | – | – | – | – | –
COc1ccccc1N1CCN(/N=C/c2cc(Br)ccc2F)CC1 | – | – | – | 16 | – | –
